# Experimental data from PubChem BioAssay (NCI).
# Compounds without any hit were thinned out: in the full panel of roughly 83,000, 20% have a hit.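 Negative percent growth values reflect cell death: -40 means 40% of the cells present at the start died, and -100 means all died.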 Values without a mark were called inactive. The source made the active and inactive calls. Rule for the calls: active = growth percent below 10; inactive = the rest.
# What was measured:
# Test in all cases: NCI-60 one-dose screen, 48 h (100 = growth as untreated, 0 = no growth, -100 = all killed)
# Details in all cases: 10 µM unless noted
# NCI-H23 lung = system: NCI-H23 lung
# NCI-H226 lung = system: NCI-H226 lung
# NCI-H322M lung = system: NCI-H322M lung
# HOP-62 NSCLC = system: HOP-62 NSCLC
# NCI-H460 lung = system: NCI-H460 lung
# HOP-92 NSCLC = system: HOP-92 NSCLC
# NCI-H522 lung = system: NCI-H522 lung
# A549/ATCC NSCLC = system: A549/ATCC NSCLC
# 786-0 renal = system: 786-0 renal
# COLO 205 colon = system: COLO 205 colon
Compound,growth (NCI-H23 lung),growth (NCI-H226 lung),growth (NCI-H322M lung),growth (HOP-62 NSCLC),growth (NCI-H460 lung),growth (HOP-92 NSCLC),growth (NCI-H522 lung),growth (A549/ATCC NSCLC),growth (786-0 renal),growth (COLO 205 colon)
O=C(O)c1cccc(CN2CCN(c3cc4c(cc3F)c(=O)c(C(=O)O)cn4C3CC3)CC2)c1O,101%,106%,111%,105%,106%,97%,87.1%,99.5%,102%,103%
C=C(C)[C@@H]1CC[C@]2(C(=O)N3CCN(C)CC3)CC[C@]3(C)[C@H](CC[C@@H]4[C@@]5(C)C/C(=C/c6ccncc6)[C@H](O)C(C)(C)[C@@H]5CC[C@]43C)[C@@H]12,4.32% [100 µM] (active),-51% [100 µM] (active),-27% [100 µM] (active),-38.6% [100 µM] (active),-67.4% [100 µM] (active),-39.3% [100 µM] (active),-46.3% [100 µM] (active),16.2% [100 µM],-90.8% [100 µM] (active),-74.8% [100 µM] (active)
CCN(CC)CCCC(C)Nc1c2ccc(C)cc2nc2ccc(OC)cc12 (stereo not given),41.8%,42.4%,10.9%,45%,-44.3% (active),40.8%,51.1%,14.7%,33%,-40.4% (active)
CC(C)C1=NOC(=O)C1=Cc1cn(-c2ccco2)nc1-c1ccccc1,96.6%,102%,102%,79.1%,93.8%,94.1%,84.8%,99.2%,89.1%,103%
O=C1/C(=C\c2cccn2Cc2ccccc2)c2ccccc2N1c1c(Cl)cccc1Cl,68.7%,53.1%,54.8%,77.2%,42.7%,1.73% (active),88.9%,53.1%,89%,-6.31% (active)
Brc1ccc(-c2nnc3c4[nH]ccc4ncn23)cc1,88.3%,96.7%,91%,92.6%,90.1%,69.6%,80.9%,91.8%,94%,109%
COc1cc2c(c(Br)c1N)-c1cc(Br)c(N)cc1C2=O,49.9%,-24.1% (active),71.2%,60.8%,45.7%,54.9%,70.5%,83.5%,58.8%,79.3%
C=C(C)[C@@H]1CC[C@]2(C(=O)NCCCN)CC[C@]3(C)[C@H](CC[C@@H]4[C@@]5(C)CC[C@H](O)C(C)(C)[C@@H]5CC[C@]43C)[C@@H]12,-8.47% [100 µM] (active),36.6% [100 µM],-68.8% [100 µM] (active),-26.8% [100 µM] (active),-43.2% [100 µM] (active),-55.5% [100 µM] (active),-17% [100 µM] (active),-4.7% [100 µM] (active),-22.6% [100 µM] (active),7.82% [100 µM] (active)
N#CC1C(=O)NC(c2ccccc2[N+](=O)[O-])c2sc3c(F)cccc3c21 (stereo not given),68.9%,-14.9% (active),67.2%,33.8%,2.01% (active),82.7%,88.6%,47.2%,90%,70.1%
COc1ccc2c(c1)c(-c1noc(C(=O)c3cn(C)c4ncc(Br)cc34)n1)cn2C,30.1%,26.6%,92.9%,53.1%,76.7%,7.92% (active),67.9%,28.1%,59%,68.4%
COc1ccc2[nH]c(C(=O)N3CCN(C(=O)OCc4ccc5c(Br)cc(Br)c(O)c5n4)CC3)cc2c1,-78.2% (active),-84.3% (active),-87.1% (active),-67% (active),-60.3% (active),-83.9% (active),-78.4% (active),-79.5% (active),-93% (active),-83.1% (active)
COc1cc2c(c(OC)c1OC)-c1ccc(NNC(N)=S)c(=O)cc1[C@@H](NC(C)=O)CC2,5.07% (active),27.9%,64.9%,32.7%,-3.14% (active),-6.59% (active),-63.3% (active),15.7%,21.9%,-95.6% (active)
Cc1ccc(Oc2c(/C=N/NC(=O)Cn3c(=O)sc4ccccc43)c(C)nn2-c2ccccc2)cc1,50.6%,62%,67.3%,71.5%,52%,46.1%,46.7%,32.8%,80.9%,42.4%
CC(=O)n1cc(C=O)c2ccccc21,94.4%,91.1%,105%,103%,112%,94.8%,91.3%,89.4%,101%,104%
CCOC(=O)c1sc2nc(-c3cc(OC)c(OC)c(OC)c3)nc(N3CCOCC3)c2c1C,27.6%,44.7%,48.2%,77.1%,17.5%,-15% (active),12.1%,28.9%,51.8%,26.5%
COCc1nc2ccccc2[nH]1,103%,100%,100%,105%,106%,100%,96.3%,100%,99.4%,109%
CC(C)OC(=O)Nc1cc(F)ccc1F,92.9%,90.9%,90.8%,101%,106%,99.6%,99.8%,99.7%,103%,105%
CN(C)C(=S)Sc1ccc([N+](=O)[O-])cc1[N+](=O)[O-],44.4%,49.6%,101%,71.1%,-41.6% (active),0.304% (active),-92.1% (active),43.6%,63.8%,-22.7% (active)
Fc1ccc(NC(=S)c2ccccc2)cc1,104%,99.1%,106%,113%,107%,86.5%,96.3%,98.8%,99.5%,113%
COc1cc2c(=O)[nH]c3cc([N+](=O)[O-])ccc3c2cc1[N+](=O)[O-],55.4%,45%,60.8%,85.5%,14%,45.9%,28.7%,40.5%,70.1%,56.6%
CCOC(=O)C(C(C)=O)c1nc2sc3cc(Cl)c(Cl)cc3n2c(=O)c1C#N (stereo not given),94.7%,95.3%,114%,109%,92.7%,76.8%,62.9%,108%,114%,108%
Nc1cccc2c1C(=O)c1cccc(NC(=O)c3ccccc3)c1C2=O,29.9%,52.2%,-7.76% (active),38.7%,7.2% (active),53.2%,-28.5% (active),28.6%,37.5%,-11.5% (active)
CCOC(=O)c1ccc2nc(-c3c(C)nn(-c4ccccc4)c3N3CCOCC3)[nH]c2c1,95.2%,73.3%,102%,85.6%,97%,79.8%,87.2%,94.5%,104%,114%
CS(=O)(=O)c1cccnn1,95.8%,97.4%,99.7%,103%,101%,75.5%,82%,104%,97.2%,131%
CC1(C)OC2[C@@H](CNC(=O)NC(=O)NC(=O)CI)O[C@@H](n3cnc4c(NC(=O)Nc5ccccc5)ncnc43)[C@H]2O1 (stereo not given in full),57.7%,97.1%,103%,78%,93.1%,-63.2% (active),-76% (active),94.9%,-77.9% (active),51.7%
CC(C)C1=NOC(=O)C1=Cc1cn(-c2ccccc2)nc1-c1ccccc1,98%,95.2%,91%,99.8%,85.2%,85.2%,68.7%,88.8%,72.9%,110%
